An excerpt weighted towards active compounds, which were near 1.8% of everything screened.
GLP-1R inv ag: GLP-1 receptor (human) inverse agonism; HEK293 GLP-1R CRE-luciferase, luminescence, 24 h; GLP-1R form is constitutively active; Potency, µM (titrated, usually from 38.3 µM), without a hit: at the highest dose activity change, negative = inhibition, usual class: inhibitors; hit rate 1.6% among 410,000; AID 624417; also: potency is read from the fitted curve at half-maximal effect; % is scaled to controls: 0 for no effect and ±100 for the full control effect; nearly all actives have a fitted effect of over 55% in size
Target sequence (P43220 whole entry, looked up): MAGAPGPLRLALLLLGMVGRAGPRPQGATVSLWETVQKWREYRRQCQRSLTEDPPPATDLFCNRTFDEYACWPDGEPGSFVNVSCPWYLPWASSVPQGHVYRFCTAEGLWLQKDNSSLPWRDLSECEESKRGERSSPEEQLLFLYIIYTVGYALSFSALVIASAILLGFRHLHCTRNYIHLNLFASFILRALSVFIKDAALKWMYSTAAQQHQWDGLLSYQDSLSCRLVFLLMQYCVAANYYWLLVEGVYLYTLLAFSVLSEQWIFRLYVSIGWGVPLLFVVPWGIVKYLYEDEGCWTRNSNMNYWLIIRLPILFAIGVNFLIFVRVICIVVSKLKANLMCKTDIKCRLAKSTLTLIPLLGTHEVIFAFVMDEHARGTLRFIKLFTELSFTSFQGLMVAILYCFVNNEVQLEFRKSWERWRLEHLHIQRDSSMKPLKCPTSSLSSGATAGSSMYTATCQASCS
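Cells are plated, allowed 12 hours at 37 deg C, then treated with compounds for 24 hr before luciferase detection reagent is added and luminescence is read after 12 min at room temperature. The HEK293 line carries constitutively active GLP-1R with a cAMP-responsive reporter.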
TRPML1 ag: human mucolipin-1 channel agonism; Q9GZU1; TRPML1-expressing cells, Ca2+ dye fluorescence, FDSS; activation, % (no concentration beside the values); hit rate 0.12% among 410,000; in the data active = activation above about 50%; inconclusive = mostly about 30% to 49%; also: 0% is about no effect
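Agonist activity was taken from a 110 s kinetic Ca2+ dye read on the FDSS after pinning compounds onto TRPML1-DL cells. The cells were seeded at 1,500/well with Tet inducer, incubated about 16 h, then dye-loaded at room temperature.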
TRPML1 inh: human mucolipin-1 channel inhibition | activity change, negative = inhibition, % (concentration not given with the values) | TRPML1-inducible cells, Ca2+ dye fluorescence, FDSS; active compounds read low; inhibition of EC80 agonist-evoked calcium signal | hit rate 0.02% among 390,000 | AID 624415 | Q9GZU1; in the data active = activity change below about -50%; inconclusive = between about -30% and that limit;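 also: stimulus is agonist 54-4 at its EC80 concentration; % is scaled to controls: 0 for no effect and ±100 for the full control effect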
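Calcium fluorescence in TRPML1-DL cells induced overnight with Tet: a 110 s read after compound pin addition, then a 110 s antagonist read after challenge with 54-4 at 4 uM final (EC80).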
GLP1R cytotox: cytotoxicity counter-screen for GLP-1 receptor inverse agonists; HEK293 cAMP-luciferase reporter cells, luminescence, 24 h; Potency, µM (doses to about 38.3 µM), for inactives: at the top dose activity change, negative = inhibition, most hits filed as inhibitors; hit rate 0.13% among 410,000;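 also: loss of luciferase light is scored as toxicity; potency is read from the fitted curve at half-maximal effect; % is scaled to controls: 0 for no effect and ±100 for the full control effect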
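Luminescence readout: signal drop marks cytotoxicity. Plated cells grew 12 h at 37 °C, 5% CO2, received 23 nL compound for 24 h, then got luciferase reagent, read after 12 min at RT.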
GLP-1R agonist: GLP-1 receptor (human) agonism; P43220; HEK293 GLP-1R CRE-luciferase, luminescence, 4-6 h; cells express a hypersensitive GLP-1R form; Potency, µM (doses to about 45.6 µM), for inactives: at the top dose activation, usual class: activators; hit rate 0.007% among 380,000; AID 624172; also: potency is read from the fitted curve at half-maximal effect; % of control where 0% means no effect
* hit, by the source's call; ? = inconclusive; . = not tested or not shown. Unless noted, calls follow the shape of the dose curve; as a rule, active = well fitted curve in the direction sought with a large enough effect; inconclusive = small, poorly fitted or top-dose-only effect, or another doubt; inactive = no such curve, though single readings can be large; an effect the other way counts as inactive or inconclusive.

SMILES	GLP-1R inv ag	TRPML1 ag	TRPML1 inh	GLP1R cytotox	GLP-1R agonist
COc1ccc(CN2c3c(Br)cccc3C(=O)CS2(=O)=O)cc1	?	-1	-13	1%	0%
COc1ccc(/C=C/c2nc(C#N)c(N3CCC(C(N)=O)CC3)o2)cc1OC	26%	-1	-3	37%	.
O=[N+]([O-])c1ccc(C=NNc2ccccc2)cc1	5µM*	6	10	-8%	-13%
C/C(=N/NC(=O)CNC(=O)CCc1ccccc1)c1ccc(Cl)cc1	?	1	57	?	0%
CCOc1cccc(CC(=O)N2CCc3c([nH]c4ccc(OC)cc34)C2c2ccc(F)cc2)c1OCC (configuration not stated)	-5%	-1	2	-4%	0%
CC1CC=C(c2ccccc2)C(=S)N1 (configuration not stated)	10µM*	0	1	?	1%
NC(=O)c1cc2ccncc2c2ccccc12	1µM*	0	5	-14%	-6%
COc1ccccc1CNC(=O)c1cc(Sc2cccc(Cl)c2)nc2ccccc12	-19%	1	28	0%	.
Cc1cc([N+](C)(C)C)cc(C)c1/C=C/c1ccnc2ccccc12	.	0	.	.	.
CCn1c(NCc2cc(Br)ccc2NS(=O)(=O)c2ccc(C)cc2)nc2ccccc21	11µM*	0	17	-30%	-32%
O=C(Nc1nnc(S(=O)(=O)N2CCCc3ccccc32)s1)c1cccc(Cl)c1	?	0	-4	-19%	.
C(=C\c1nccc2ccccc12)/c1ccc(N2CCOCC2)cc1	.	4	.	.	.
Cc1cc(C(=O)NNc2c(Cl)cccc2Cl)no1	2.5µM*	-1	-4	-23%	1%
CC1CCN(C(=O)c2cc3c(ccc4ccccc43)o2)CC1	10µM*	0	7	25%	-1%
C/C(=N\N(c1ccccc1)c1ccccc1)c1ccco1	8.9µM*	2	?	9%	-3%
CCOC(=O)c1c2c(n(C)c1C)C(=O)C(=O)c1ccc(Br)cc1-2	?	0	-15	-23%	10%
CCCCNc1c(-c2cccc(SC(C)CC)c2)nc2ccc(Cl)cn12 (configuration not stated)	10µM*	-1	-12	1%	8%
CC(NC(=O)CN(C)CC(=O)Nc1ccc(Cl)c(C(F)(F)F)c1)c1ccccc1 (configuration not stated)	10µM*	1	-9	6%	-4%
O=C(N/N=C(/CC(=O)c1cccs1)C(F)(F)F)c1ccc(O)cc1	?	1	2	-29%	4%
Cc1ccc(N2C(=O)C(CN3CCCC3)C2c2ccccc2)cc1 (configuration not stated)	10µM*	-1	27	-7%	6%
COc1ccc(-c2onc(C)c2C)cc1S(=O)(=O)Nc1cc(Cl)ccc1C	?	2	34	-17%	.
CCOc1ccc(NC(=S)N2CCCN(Cc3cccc(Cl)c3)C2)cc1	?	-1	-10	7%	16%
CN1CCC(N(C)S(=O)(=O)c2ccc(NC(=O)COc3ccc(F)cc3)cc2)CC1	?	0	-5	14%	-1%
Cc1cc(NC(=O)CSc2nc3c(sc4ccccc43)c(=O)n2CCc2ccccc2)n[nH]1	8%	1	8	6%	-10%
CC(C)(Oc1ccc(Cl)cc1)C(=O)NCC(c1ccco1)N1CCCCC1 (configuration not stated)	8.9µM*	1	-4	6%	-2%
SMILES	GLP-1R inv ag	TRPML1 ag	TRPML1 inh	GLP1R cytotox	GLP-1R agonist
COc1ccc(NC(=O)CCCSc2nc(-c3ccco3)cc(C(F)(F)F)n2)cc1OC	11µM*	1	10	-8%	8%
CN(C)c1ccc(/C=C/c2ccnc3cc(Cl)ccc23)cc1	.	105*	.	.	.
COc1ccc(CNC(=O)[C@H](CCSC)NC(=O)N2CCn3c2nc2ccccc23)cc1	5µM*	1	9	-15%	16%
COc1ccc(CNC(=O)c2cnn(-c3ccc(F)cc3)c2-n2cccc2)cc1	-23%	3	-14	-4%	2%
CC(C)CSC1=NSC2=NC(=O)/C(=C\c3coc4ccccc4c3=O)C(=N)N12	?	?	-1	49%	-1%
Cc1ccc(Cn2c(C3CCCN3c3nc(C)cs3)nc3cc(C(F)(F)F)ccc32)cc1 (configuration not stated)	10µM*	0	46	-27%	0%
O=C(O)c1ccccc1NC(c1ccccc1)c1ccc(Cl)cc1 (configuration not stated)	11µM*	0	11	-11%	5%
CCCCCCCCCCCCCCCCCC(=O)[O][Al]	.	.	.	.	-4%
CC(C)NC(=S)NN(c1ccccc1)c1ccccc1	11µM*	1	2	-19%	-3%
c1ccc(COc2ccc(OCCCCN3CCCC3)cc2)cc1	11µM*	0	-6	-18%	-7%
O=C(c1cnn2c1NC(c1ccco1)CC2C(F)(F)F)N1CCN(c2cccc(Cl)c2)CC1 (configuration not stated)	2.2µM*	2	18	?	-11%
CCOc1ccc(N2CC(O)Cn3c2nc2c3c(=O)n(CCCc3ccccc3)c(=O)n2C)cc1 (configuration not stated)	5.6µM*	2	3	-33%	2%
O=C(Nc1ccc(Cl)cc1)c1sccc1-n1cccc1	4.5µM*	2	22	2%	16%
COc1cccc(NC(=S)NC2CC(C)CC(C)(C)C2)c1 (configuration not stated)	8.9µM*	1	3	?	0%
COc1ccc(-c2nn3c(-c4cc(-c5ccccc5)n[nH]4)nnc3s2)cc1	.	0	.	.	.
Cn1c(/C=C/c2ccc(Br)cc2)c([N+](=O)[O-])c(=O)n(C)c1=O	4.5µM*	-1	9	?	0%
CC(C)COC(=O)N(C)c1ccc(C(O)(C(F)(F)F)C(F)(F)F)cc1	8.9µM*	1	28	4%	10%

Assay outcomes (PubChem)
